Test results published in PubChem BioAssay AID624300 (Southern Research Specialized Biocontainment Screening …, 2012).
Among all 2,400 compounds or so, about 360 (15%) were called active.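 How the source made its calls: active means viability falls under 70% at one or more tested concentrations, taken as toxicity; inactive means viability stays over 70% at every dose.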 Not all results are given here. Where a call stands in place of a potency, no number is given. Potency and affinity values are given separately.

Assay: HeLa cell cytotoxicity, dose response, cytotoxicity control for MgcRacGAP inhibitor project (AID 624300)
Details: CellTiter-Glo luminescence, 24 h; series mostly up to 100 µM

| SMILES | outcome |
| --- | --- |
| CC(=O)C[C@H]1c2cc(F)ccc2S(=O)(=O)N1c1ccc(N(C)C)cc1 | inactive |
| COc1cc(OC)c(OC)cc1CN1CCN(Cc2ccc(SC)cc2)CC1 | inactive |
| CN1CC(=O)N(CC(=O)Nc2ccc(N(C)C)cc2)c2ccccc2C1=O | inactive |
| Cc1ccccc1-c1ccc(Nc2ccc(N3CCOCC3)cc2)nn1 | inactive |
| CC1CCCC(N2CCN(C(=O)c3ccc([N+](=O)[O-])cc3)CC2)C1 (stereo unspecified) | inactive |
| COCCCNc1nc(=S)[nH]c2cc(OC)c(OC)cc12 | inactive |
| OCCCCNc1cccc2ccccc12 | inactive |
| COCCNCc1nc2sc(C)c(-c3ccccc3)c2c(=O)[nH]1 | inactive |
| COc1ccc(N2CCN(CC(=O)Nc3cccc(S(=O)(=O)N4CCOCC4)c3)CC2)cc1 | inactive |
| CCOc1cc(/C=N/NC(=O)CSc2cccc3cccnc23)ccc1O | inactive |
| Cc1cc(-c2ccccc2)nc2c(Br)c(=O)[nH]n12 | inactive |
| COc1cc(/C=N/NS(=O)(=O)c2ccc(C)c([N+](=O)[O-])c2)ccc1O | inactive |
| O=C(O)c1ccccc1NS(=O)(=O)c1ccc(N/N=C/c2ccc(O)c(O)c2)c([N+](=O)[O-])c1 | inactive |
| C[C@]12CC[C@H]3C(=CCc4cc(O)ccc43)[C@@H]1CCC2=O | inactive |
| CN(C)c1ccc(/C=C2/NC(=O)NC2=O)cc1 | inactive |
| CC1CCC/C(=C\c2ccc(O)cc2)C1=O (stereo unspecified) | inactive |
| O=C1NC(=S)NC1=Cc1ccc(O)cc1 | inactive |
| CCOc1ccccc1NC(=O)C(NCC1(N2CCCCC2)CCCCC1)c1ccccc1 (stereo unspecified) | inactive |
| O=C(Nc1cc(Br)c(O)c(Br)c1)c1cccc(NC(=O)c2ccco2)c1 | inactive |
| O=C(NC(=S)Nc1cccc2c(O)cccc12)c1ccco1 | inactive |
| Brc1csc(C=Nc2ccc3c(c2)OCCOCCOCCOCCO3)c1 | inactive |
| CCN(CC)c1ccc(/C=N/NC(=O)OC)c(O)c1 | inactive |
| Cc1ccccc1C(=O)Nc1ccc(N2CCCC2)cc1 | inactive |
| COc1ccc(C(=O)/C=C/c2ccc(O)cc2)cc1 | inactive |

| SMILES | outcome |
| --- | --- |
| COC(=O)c1ccc(CNC(=O)COC(=O)/C=C/c2ccc(O)c(OC)c2)cc1 | inactive |
| COC(=O)c1ccc(NC(=S)Nc2ccc(O)cc2)cc1 | inactive |
| COCCCNC(=S)N1CCN(Cc2ccc3c(c2)OCO3)CC1 | inactive |
| O=C(CC(c1ccccc1)c1ccccc1)Nc1ccc(O)cc1 | inactive |
| CCOC(=O)C1CCCN(C2=NC(=O)/C(=C/c3ccc(O)c(OCC)c3)S2)C1 (stereo unspecified) | inactive |
| CCN(CC)S(=O)(=O)c1cccc(-c2n[nH]c(=S)n2/N=C/c2ccc(OC(F)F)cc2)c1 | inactive |
| Nc1ccc(N2CCCC2)c(S(=O)(=O)Nc2cccc(C(F)(F)F)c2)c1 | inactive |
| COc1ccc2c(c1)-c1nc(/N=C/c3c(O)ccc4ccccc34)sc1CC2 | inactive |
| O=C(CN1C(=O)c2ccccc2S1(=O)=O)c1ccc(O)c(O)c1 | inactive |
| C=CCn1c(SCC(=O)c2ccc(O)c(O)c2)nnc1-c1cccc(Cl)c1 | inactive |
| CC1Cc2ccccc2N1C(=O)CNCCCN(C)C (stereo unspecified) | inactive |
| CN(C)C(=S)N=c1ssc(=S)n1Cc1ccccc1 | inactive |
| COc1ccc(NC2CCCN(C(=O)c3csc(C)n3)C2)cc1 (stereo unspecified) | inactive |
| C#CCOCCOCCOCCNc1nc(N2CCN(C(=O)[C@H](CCCCN)n3cc(CN)nn3)CC2)nc(N2CCN(C(=O)[C@H](CCC(=O)O)n3cc([C@@H](N)CCCCN)nn3)CC2)n1 | inactive |
| C#CCOCCOCCOCCNc1nc(N2CCN(C(=O)[C@H](CCCCN)n3cc(CN)nn3)CC2)nc(N2CCN(C(=O)[C@H](CCCCN)n3cc(CN)nn3)CC2)n1 | inactive |
| Cc1ccc(CCNc2ccc3ccccc3c2)cn1 | inactive |
| COc1cc(/C=C/CN2CCN(CCC(C)C)C(CCO)C2)ccc1O (stereo unspecified) | inactive |
| Nc1ccccc1Sc1ccc(C(=O)c2ccccc2C(=O)O)cc1[N+](=O)[O-] | inactive |
| COc1ccc(NC2CCCN(C(=O)CCc3cn[nH]c3)C2)cc1 (stereo unspecified) | inactive |
| COc1cccc(C(=O)Nc2cc3c(cc2N2CCCC2)n(C)c(=O)n3C)c1 | inactive |
| CCn1c(=O)n(CC)c2cc(N3CCCC3)c(NC(=O)c3ccccc3)cc21 | inactive |
| CN=Cc1cc(-c2ccccc2)sc1O | inactive |
| COc1cc(/C=N/NC(=O)C(C)Nc2n[nH]c(=O)[nH]c2=O)ccc1O (stereo unspecified) | inactive |
| COc1ccc(CN2CCN(c3ccccn3)CC2)c(OC)c1C | inactive |

| SMILES | outcome |
| --- | --- |
| COc1ccccc1OCC#CCn1ccnc1 | inactive |
| COc1cc(C2C(=O)c3ccccc3C2=O)ccc1O | inactive |
| COc1cc(/C=N/N2C(=O)c3ccccc3C2=O)ccc1O | inactive |
| Oc1ccc(/C=N/NC(=S)NCCN2CCOCC2)c(O)c1 | inactive |
| CC(=O)N1CCN(c2ccc(NCc3ccc(F)cc3)cc2)CC1 | inactive |
| Clc1ccc(CNc2ccc(N3CCN(Cc4ccccc4)CC3)cc2)cc1 | inactive |
| CSCCOC(=O)C1=C(C)Nc2ccc(C)cc2S1 | inactive |
| COc1cc(/C=N/n2c(-c3cc(C)[nH]n3)n[nH]c2=S)cc(OC)c1O | inactive |
| COc1cc(OC)c2cc[nH]c2c1 | inactive |
| COc1cc(C=C2C(=O)c3ccccc3C2=O)cc(OC)c1OC | inactive |
| C[n+]1c(-c2ccccc2)cc2c(=Cc3ccc([N+](=O)[O-])cc3)c3ccccc3n21 | inactive |
| CCOC(=O)c1sc(=S)[nH]c1C | inactive |
| c1cc(CNc2ccc3c(c2)OCO3)ccn1 | inactive |
| COc1cccc(CN2CCN(Cc3cccc(Oc4ccccc4)c3)CC2)c1OC | inactive |
| CC1(C)CC(=O)C(C(C2=C(O)CC(C)(C)CC2=O)c2cccs2)C(=O)C1 (stereo unspecified) | inactive |
| COc1ccccc1NS(=O)(=O)c1cc(N)ccc1N1CCCC1 | inactive |
| Cc1sc2ncnc(N/N=C/c3ccc(O)cc3)c2c1C | inactive |
| COc1ccc(/C=N/Nc2ccccn2)cc1O | inactive |
| COc1cc(/C=C/C(=O)OCC(=O)Nc2ccc(S(=O)(=O)N3CCCC3)cc2)ccc1O | inactive |
| CNC(=S)N/N=C/c1ccc(N2CCOCC2)s1 | inactive |
| NC(=O)N/N=C/c1ccc(N2CCOCC2)s1 | inactive |
| COc1cc(/C=N/n2cnnc2)ccc1OC(=O)c1ccncc1 | inactive |
| CSc1nc(=S)c2[nH]c(=S)[nH]c2[nH]1 | inactive |
